# Measured values as given in PubChem BioAssay.
# Results filed as inconclusive are left out. Active and inactive are the calls of the source. Unless noted, cut-off not given; nearly all actives show AC50 up to about 26 µM.
# Legend:
# [1] = growth inhibition of DIPG glioma cells, dose response, cell-based, SU-DIPG-XIII, MIPE5.0, CellTiter-Glo, qHTS (AID 1347064; cut-off not given, nearly all actives have AC50 up to about 23 µM;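 on AC50: cells exposed to compound for 48 hours before the viability read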); details: SU-DIPG-XIII viability, CellTiter-Glo ATP luminescence
# [2] = viability loss in pontine glioma line – cell-based, SU-DIPG-XXV, MIPE5.0, CellTiter-Glo, qHTS, dose response (AID 1347065); details: CellTiter-Glo ATP luminescence;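 further: cells exposed to compound for 48 hours before ATP readout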
# [3] = growth inhibition of DIPG glioma cells, dose response, cell-based, SU-DIPG-IV, MIPE4.0, CellTiter-Glo, qHTS (AID 1347063; cut-off not given, nearly all actives have AC50 up to about 30 µM;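 further: compound exposure lasted 48 hours before the viability readout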); details: SU-DIPG-IV viability, CellTiter-Glo ATP luminescence
# [4] = SU-DIPG-XXV glioma cell viability, MIPE5.0 library, qHTS (AID 1347068; cut-off not given, nearly all actives have IC50 up to about 30 µM;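 on IC50: cells exposed to compound for 48 hours before viability readout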)
# [5] = SU-DIPG-VI glioma cell viability, MIPE4.0 library, CellTiter-Glo luminescence, qHTS (AID 1347066; cut-off not given, nearly all actives have AC50 up to about 30 µM;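 further: cells exposed to compound for 48 hours before readout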); details: CellTiter-Glo ATP luminescence
# [6] = JHH-DIPG-1 glioma cell viability, MIPE5.0 library, CellTiter-Glo luminescence, qHTS (AID 1347067); details: JHH-DIPG-1 glioma viability, CellTiter-Glo ATP luminescence;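 further: cells exposed to compound for 48 hours before readout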
# [7] = liver-stage malaria parasite growth inhibition, primary screen, cell-based, HepG2, luciferase luminescence, HepG2 viability (AID 624349; in the data active means parasite load remaining mostly below about 12%, no sharp cut-off; inactive means mostly above about 10%;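 further: 100% = mean of DMSO negative control wells on the same plate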); details: P. berghei liver stage in HepG2, luciferase luminescence, concentration not given here; parasite load remaining: stronger effect = lower value; viability: measured here: HepG2 viability without parasites
# [8] = sensitizers of A549 cells to miR-34 induction, primary screen, imaging, A549 dox-inducible miR-34, nuclei and caspase counts (AID 1347080;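 active means compounds whose cell count with miR-34 switched on is under 0.7 times the count with it off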); details: A549 miR-34 inducible, Hoechst nuclei count, 48 h
# [9] = survival rescue of mitochondrial mutant cells in low glucose, primary screen, MELAS cybrids, Rieske KO mouse fibroblasts, CellTiter-Glo (AID 1508586;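 active means mean z-score across replicates of 1.96 or higher in either the MELAS or the Rieske mutant cell line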;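 further: z relative to plate mean and SD of compound and empty wells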)
# [10] = stronger effect = lower value, cell number ratio, induced over uninduced
# [11] = measured here: relative caspase fold change +Dox/-Dox
# [12] = measured here: total cells with miR-34 induction, stronger effect = lower value
# [13] = measured here: total cells without miR-34 induction
# [14] = MELAS cybrid survival, CellTiter-Glo 48 h, stronger effect = higher value
# [15] = Rieske KO mouse fibroblast survival, CellTiter-Glo 72 h
smiles,measurement,setting,value
Cc1cc(C(=O)Nc2cc(Oc3ccc4nc(NC(=O)C5CC5)cn4n3)ccc2C)n(C)n1,AC50,[1],10.5 µM (active)
same,AC50,[2],5.9 µM (active)
CC(C)N(CCCNC(=O)Nc1ccc(C(C)(C)C)cc1)C[C@H]1O[C@@H](n2cc(Br)c3c(N)ncnc32)[C@H](O)[C@@H]1O,AC50,[3],14.8 µM (active)
same,IC50,[4],23.5 µM (active)
NC(=O)c1cccc2[nH]c(-c3ccc([C@H]4CCCN4)cc3F)nc12,outcome,[3],inactive
same,outcome,[5],inactive
same,outcome,[4],inactive
CNC(=O)[C@H](CC1=CN=C2C=CCC=C12)NC(=O)[C@@H](CC(=O)NO)CC(C)C,AC50,[3],0.0372 µM (active)
same,AC50,[5],0.0332 µM (active)
OC(c1ccc(-c2ccc(CN3CCN(Cc4ccncc4)CC3)cc2)c(F)c1)(C(F)(F)F)C(F)(F)F,outcome,[1],inactive
same,outcome,[2],inactive
same,outcome,[6],inactive
same,outcome,[4],inactive
O=C1OC(COc2ccccc2[N+](=O)[O-])CC1Cc1ccccc1 (stereo not drawn),outcome,[1],inactive
same,outcome,[2],inactive
same,outcome,[6],inactive
same,outcome,[4],inactive
CC(C)C(N)C(=O)OCC(CO)OCn1cnc2c(=O)[nH]c(N)nc21 (stereo not drawn),outcome,[1],inactive
same,outcome,[2],inactive
same,outcome,[6],inactive
same,outcome,[4],inactive
NC(=S)N/N=C/c1ncccc1N,AC50,[1],11.8 µM (active)
same,AC50,[2],16.6 µM (active)
same,AC50,[6],14.8 µM (active)
Cc1ccc(NC(=O)[C@H]2CCCN(C(=O)c3c(C)cccc3F)[C@H]2c2ccc(NC3CCCC3)cc2)cc1C(F)(F)F,outcome,[1],inactive
same,outcome,[2],inactive
same,outcome,[6],inactive
same,outcome,[4],inactive
CONC(=O)Nc1ccc(-c2sc3c(c2CN(C)C)c(=O)n(-c2ccc(OC)nn2)c(=O)n3Cc2c(F)cccc2F)cc1,outcome,[1],inactive
same,outcome,[2],inactive
same,outcome,[6],inactive
CN1C(=O)N[C@H](Cc2c[nH]c3c(Cl)cccc23)C1=O,outcome,[1],inactive
same,outcome,[2],inactive
same,outcome,[6],inactive
NC(=O)c1cccc(-c2cc(Nc3ccc(OC(F)(F)F)cc3)ncn2)c1,parasite load remaining,[7],33% (inactive)
same,viability,[7],100%
same,AC50,[1],20.9 µM (active)
same,AC50,[2],20.9 µM (active)
same,outcome,[5],inactive
same,AC50,[6],20.9 µM (active)
same,IC50,[4],18.6 µM (active)
same,fold change,[8]; [10],0.899 (inactive)
same,fold change,[8]; [11],1.65
same,cell count,[8]; [12],7160
same,cell count,[8]; [13],7960
same,z-score,[9]; [14],-0.11 (inactive)
same,z-score,[9]; [15],-0.362
CN[C@@H](C)C(=O)N[C@H](C(=O)N1CCC[C@H]1C(=O)Nc1snnc1-c1ccccc1)C1CCCCC1,outcome,[1],inactive
same,outcome,[2],inactive
same,outcome,[6],inactive
same,outcome,[4],inactive
CCN1C(=O)CNc2ncc(-c3ccc(-c4ncn[nH]4)nc3C)nc21,AC50,[1],4.17 µM (active)
same,AC50,[2],1.48 µM (active)
same,AC50,[6],5.9 µM (active)
same,IC50,[4],8.33 µM (active)
c1ccc(CNCc2ccc(CN3CCCNCCNCCCNCC3)cc2)nc1,outcome,[1],inactive
same,outcome,[2],inactive
same,outcome,[6],inactive
same,outcome,[4],inactive
CC1(C)CCC2(CC1)N[C@@H](C(=O)N[C@@H]1CC[C@@H](C(N)=O)OC1)[C@H](c1ccnc(Cl)c1F)[C@]21C(=O)Nc2cc(Cl)ccc21,AC50,[1],16 µM (active)
same,AC50,[2],16 µM (active)
same,AC50,[6],20.1 µM (active)
same,outcome,[4],inactive
COc1cc(OCc2cccc(-c3ccccc3)c2C)cc(OC)c1CN1CCCC[C@H]1C(=O)O,outcome,[1],inactive
same,AC50,[2],20.9 µM (active)
C[C@@H](C(=O)Nc1ccc(Cl)cc1)C1CCC(c2ccnc3ccc(F)cc23)CC1 (stereo partly drawn),outcome,[1],inactive
same,outcome,[2],inactive
same,outcome,[6],inactive
CCS(=O)(=O)N1CCN(c2ccc(Nc3ncc(C(N)=O)c(NC4CC4)n3)cc2)CC1,AC50,[1],16.6 µM (active)
same,AC50,[2],11.8 µM (active)
same,AC50,[6],14.8 µM (active)
same,IC50,[4],23.5 µM (active)
NC(=O)c1cnc(N[C@@H]2CCCC[C@@H]2N)nc1Nc1cccc(-n2nccn2)c1,AC50,[1],7.42 µM (active)
same,AC50,[2],5.25 µM (active)
same,AC50,[6],23.5 µM (active)
same,IC50,[4],18.6 µM (active)
C=CC(=O)Nc1cccc(Sc2nc(Nc3ccc(N4CCN(C)CC4)cc3)ncc2Cl)c1,AC50,[1],2.09 µM (active)
same,AC50,[2],1.48 µM (active)
same,AC50,[6],4.17 µM (active)
same,IC50,[4],1.66 µM (active)
same,fold change,[8]; [10],0.881 (inactive)
same,fold change,[8]; [11],1.05
same,cell count,[8]; [12],4990
same,cell count,[8]; [13],5660
same,z-score,[9]; [14],-0.417 (inactive)
same,z-score,[9]; [15],0.935
Nc1nccc2c1ncn2[C@@H]1C=C(CO)[C@@H](O)[C@H]1O,outcome,[1],inactive
same,outcome,[2],inactive
same,outcome,[6],inactive
same,outcome,[4],inactive
Cc1c(C(=O)Nc2ccc(Oc3ccnc4[nH]cc(-c5ccccc5)c34)c(F)c2)c(=O)n(-c2ccc(F)cc2)n1C,AC50,[1],16.6 µM (active)
same,AC50,[2],5.25 µM (active)
same,AC50,[6],16.6 µM (active)
COCc1c(-c2ccc(NC(=O)Nc3cc(C(F)(F)F)ccc3F)c(F)c2)c2c(N)ncnn2c1CN1CCOCC1,AC50,[1],0.295 µM (active)
same,AC50,[2],0.186 µM (active)
same,AC50,[6],6.61 µM (active)
same,IC50,[4],7.42 µM (active)
Cc1cc(O)c(-c2ccc([C@@H](C)CN(C)C)cc2)c2c1[nH]c(=O)c1sccc12,AC50,[1],0.417 µM (active)
same,AC50,[2],0.332 µM (active)
same,AC50,[6],0.417 µM (active)
same,IC50,[4],0.332 µM (active)
Cc1c(NC(=O)c2cc(C(N)=O)nc3cc(F)ccc23)c(C(F)(F)F)nn1Cc1ccc(C(C)(C)C)cc1,AC50,[1],26.3 µM (active)
same,AC50,[2],20.9 µM (active)
same,AC50,[6],23.5 µM (active)
CN(C)N(C)C(=O)[C@@]1(Cc2ccccc2)CCCN(C(=O)[C@@H](Cc2c[nH]c3ccccc23)NC(=O)C(C)(C)N)C1,outcome,[1],inactive
same,outcome,[2],inactive
same,outcome,[6],inactive
same,outcome,[4],inactive
